Reference: PubChem BioAssay AID1508602 (The Scripps Research Institute Molecular Screening Center, 2020)
In all, about 650,000 compounds went through this assay and about 6,800 (1%) were called active. The sample as a whole holds a higher share of actives than the screen did. Values without a mark were called inactive. Rule as the data show it: active = activation above about 4.9%; inactive = the rest.

Biological target: G-protein coupled receptor 151 (Homo sapiens) (UniProt Q8TDV0)
Assay: activators of human GPR151, primary screen, cell-based, PathHunter beta-arrestin, luminescence (AID 1508602);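 also: 0% = median of compound wells and 100% = cells with positive control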
Conditions: PathHunter beta-arrestin GPR151 cells, at 11.2 µM, active compounds read high

G-protein coupled receptor 151 (Homo sapiens), sequence (Q8TDV0 whole entry, looked up): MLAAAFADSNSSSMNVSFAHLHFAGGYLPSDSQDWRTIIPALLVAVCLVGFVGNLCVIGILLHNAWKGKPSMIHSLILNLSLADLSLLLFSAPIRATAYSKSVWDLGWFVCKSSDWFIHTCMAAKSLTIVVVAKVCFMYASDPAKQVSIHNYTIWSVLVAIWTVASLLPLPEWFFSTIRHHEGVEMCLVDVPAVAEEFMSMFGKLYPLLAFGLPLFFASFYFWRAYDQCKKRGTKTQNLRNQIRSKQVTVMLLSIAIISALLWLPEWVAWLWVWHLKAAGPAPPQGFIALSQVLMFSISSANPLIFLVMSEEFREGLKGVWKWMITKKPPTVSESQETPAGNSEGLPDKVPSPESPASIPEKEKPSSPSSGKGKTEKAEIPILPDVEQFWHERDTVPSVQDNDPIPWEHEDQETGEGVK

SMILES	activation
O=C1CC(c2nc3ccccc3n2CC(O)COc2ccccc2)CN1c1ccccc1 (stereo not given)	1.94%
O=C(Nc1nc2c(ccc3ccccc32)s1)c1cccc(Oc2ccccc2)c1	1.27%
N#C/C(=C/c1ccc(Br)o1)C(=O)NCCc1c[nH]c2ccccc12	0.189%
COc1nc(Nc2ccccc2)nc(-c2c(C)noc2C)n1	5.15% (active)
NC(=O)c1ccnc(N2CCc3ccccc3C2)c1	0.149%
Cc1c2cnn(-c3ccccc3)c(=O)c2c(C)n1CCCC(=O)N1CCN(C)CC1	0.178%
Cc1ccccc1NC(=O)CSc1nnc(NC(=O)CCc2ccccc2)s1	-0.763%
Cc1cccnc1-c1ccc2c(c1)CC(CNC(=O)[C@@H]1CCC(=O)N1)O2 (stereo not given in full)	0.168%
CC1C(=O)NC(=O)N1c1ccc(Cl)cc1 (stereo not given)	2.6%
CC(C)C(=O)NNS(=O)(=O)c1ccc([N+](=O)[O-])cc1	6.82% (active)
c1ccc(CSc2ncnc3sc4c(c23)CCCC4)cc1	3.13%
O=C(Nc1ccc(N2CCCCC2)c(Cl)c1)c1ccc([N+](=O)[O-])o1	1.67%
O=C(NCc1ccc2c(c1)OCO2)c1ccc(I)cc1	-1.11%
c1ccc(-c2nc(-c3cccs3)[nH]c2-c2cccs2)cc1	6.25% (active)
COc1cc(NC(=O)NCCN2CCN(c3ccccc3)CC2)cc(OC)c1	0.531%
C=CCSc1nnc(-c2cc(N(C)C)nc(N(C)C)n2)n1C	3.52%
COc1ccc(F)c(CC2(CCC(=O)N(CCO)Cc3ccccc3)CCC(=O)N2)c1 (stereo not given)	-0.346%
COc1ccccc1C1C(C(N)=O)=C(C)Nc2nc(CCCO)nn21 (stereo not given)	7.86% (active)
OCCn1c(SCCSc2nc3ccccc3n2CCO)nc2ccccc21	-0.408%
CCOC(=O)C1=C(C)N(c2ccc(C)cc2)C(=O)/C1=C\c1ccc(OC)cc1	-0.542%

SMILES	activation
COc1ccc(-c2noc(-c3ccccc3Cl)n2)cc1	6.08% (active)
Cc1ccc(OCCN2CCNCC2)c(Cl)c1	0.0124%
COc1ccc(/C=N/NC(=O)CN(C)C(=O)c2ccccc2)cc1	-1.44%
CCOC(=O)c1c(-c2ccc(OC)cc2)oc2ccc(OC(=O)c3ccccc3OC)cc12	-0.167%
Cn1c(/C=C2\C(=O)Nc3ccccc32)nc2ccccc2c1=O	1.31%
CCCCN1C(=O)S/C(=C\c2ccc(O)c([N+](=O)[O-])c2)C1=O	-1.5%
COCCNC(=O)CSc1nccn1Cc1ccco1	4.92% (active)
COc1ccccc1NC(=O)CSc1nnc(-c2ccc(O)cc2)o1	-0.782%
NC(=O)c1ccc(NC(=O)CSc2nc(N)c(NC(=O)c3ccccc3)c(=O)[nH]2)cc1	-0.254%
O=C(c1ccc(Cl)cc1)N1CCCC1	-0.435%
O=C1NC2(CCCC2)C(=O)N1Cc1nnc(-c2ccccc2Br)o1	0.439%
CSc1nc2sccn2c(=O)c1C(=O)NC(C)CO (stereo not given)	-0.408%
COC1(C(F)(F)F)NC(=O)N(c2ccccc2)C1=O (stereo not given)	-1.06%
CCOc1cccc(CN2CCOc3ccc(CN4CCNC(=O)C4CC)cc3C2)c1 (stereo not given)	-1.24%
O=C(c1cccc(N2C(=O)c3ccccc3C2=O)c1)N1CCOCC1	-0.354%
COc1cccc2cc(C(=O)N(C)C)c(=O)oc12	5.93% (active)
CCn1c(COc2ccccc2)nnc1Sc1ccc([N+](=O)[O-])cc1C=O	8.41% (active)
Cc1nc(=S)[nH]c(C)c1CCC(=O)O	0.381%
COc1cc(C2C(C#N)=C(N)Oc3c2c(C)nn3-c2ccccc2)ccc1OCC#N (stereo not given)	0.152%
CCCn1ncc(CN2CCN(C3CCN(C(C)C)CC3)C(CCO)C2)c1C (stereo not given)	1.43%

SMILES	activation
O=C(NCCOc1ccccc1)c1cnc(N2CCN(c3ccccn3)CC2)s1	7.58% (active)
Cc1ccc(N2C(=O)CC(N3CCN(C(c4ccccc4)c4ccccc4)CC3)C2=O)c(Br)c1 (stereo not given)	-0.0796%
CCC(CC)C(=O)Nc1cccc(F)c1	4.27%
O=C(NC(c1ccccc1)C(C(=O)c1ccccc1)C(=O)c1ccccc1)OCCc1ccccc1 (stereo not given)	-0.699%
CC(C)(C)C(=O)CSc1nc2c(sc(=S)n2CCc2ccccc2)c(=O)n1Cc1ccco1	-0.941%
C/C=C/C=C/C(=O)N1C(=O)C(=O)c2ccccc21	-4.81%
CC(C)CC(NS(=O)(=O)c1ccc2c(c1)oc(=O)n2C)C(=O)N1CCC(C)CC1 (stereo not given)	-0.109%
CCCCN(C)C(=O)C1(c2ccc(OC)cc2)CCOCC1	0.343%
C/C(=N/N1CCN(Cc2ccc(C)cc2C)CC1)c1ccc([N+](=O)[O-])cc1	9.21% (active)
O=C1Cc2cc(S(=O)(=O)Nc3cccc(Cl)c3)cc3c2N1CCC3	5.26% (active)
CCOC(=O)c1sc2nc(SCC(=O)N(C)Cc3ccccc3)n(Cc3ccc4c(c3)OCO4)c(=O)c2c1C	5.39% (active)
O=C(Nc1ccc2c(c1)OCO2)C(c1ccccc1)N(Cc1ccccc1)Cc1ccccc1 (stereo not given)	-0.714%
CCCCN(C)Cc1cc(Br)ccc1OC	0.319%
CNC(=O)c1ccc(CN(c2ccc(C)c(C)c2)S(C)(=O)=O)cc1	0.29%
Cc1cccc(C(=O)Nc2ccc(C(=O)Nc3ccc(C(=O)Nc4ccccc4C)cc3)cc2)c1	2.61%
Cc1cc(Br)ccc1OCC(=O)N1CCN(C=O)CC1	-1.7%
Cc1ccc(C2(C)NC(=O)N(CC(=O)c3ccc(Br)s3)C2=O)cc1 (stereo not given)	1.11%
O=C(NC1CC1)c1ccc(-c2cccc(C(=O)NCc3ccccc3)n2)cc1	-1.55%
COc1cccc(C(=O)Nc2ccc3oc(-c4ccccc4)nc3c2)c1	-0.935%
CCSc1nc2sccn2c(=O)c1C(=O)NC(Cc1ccccn1)C(F)(F)F (stereo not given)	4.95% (active)
